One may read the AC50 as the concentration at which the activity in the assay is half-maximal.

Calls of active or inactive are those of the source. Rule for the calls: active = hit-call score of the fitted dose curve at least 0.9, where 1 is the maximum; inactive = score below 0.9.

The test in a line: Tanguay_ZF_120hpf_MORT: Oregon State University Tanguay Lab 120 Hour Post-fertilization zebrafish Assay for Mortality (AID 2284399). How it is done:
Tanguay_ZF_120hpf is a whole embryo, multiplexed endpoint assay using zebrafish larvae exposed for 120 hours post fertilization on a 96-well plate.Tanguay_ZF_120hpf_MORT is one of one assay component(s) measured or calculated from the Tanguay_ZF_120hpf assay. It is designed to make measurements of zebrafish development as detected with brightfield microscopy of developing zebrafish embryos.Data from the assay component Tanguay_ZF_120hpf_MORT was analyzed into 1 assay endpoints. This assay endpoint, Tanguay_ZF_120hpf_MORT, was analyzed in the positive analysis fitting direction relative to DMSO as the negative control and baseline of activity. Using a type of viability reporter, gain-of-signal activity can be used to understand changes in developmentals as they relate to the whole embryo. To generalize the intended target to other relatable targets, this assay endpoint is annotated to the zebrafish development intended target family, where the subfamily is embryonic mortality.
Zebrafish husbandry: Tropical 5D wild-type adult zebrafish were housed in at an approximate density of 1000 per 100 gallon tank at the Sinnhuber Aquatic Research Laboratory, Oregon State University, Corvallis, OR. Each tank was kept at standard laboratory conditions of 28C on a 14-h light/10-h dark photoperiod in fish water consisting of reverse osmosis water supplemented with a commercially available salt (Instant Ocean). Spawning funnels were placed into the tanks the night prior, and embryos were collected and staged. To increase bioavailability, the chorion was enzymatically removed using pronase (63.6mg/ml, >/= 3.5U/mg, Sigma-Aldrich: P5147) at 4 hours post fertilization (hpf) using a custom automated dechorionator.Chemical exposures: Six hpf dechorionated embryos were placed 1 embryo per well in a 96-well plate prefilled with 90 ul of EM using automated embryo placement systems (AEPS). Ten microliters of each row of dilution plate 2 was added to 2 exposure plates. The final DMSO concentration used was 0.64% (vol/vol). Thirty-two embryos were also exposed to 5uM trimethyltin chloride (positive control). Plates were sealed to prevent evaporation and foil covered to reduce light exposure and kept in a 28C incubator. Embryos were statically exposed until 120 hpf. At 24 hpf, embryos were assessed for photomotor response using a custom photomotor response analysis tool (PRAT) and for developmental toxicity endpoints (MO24: mortality at 24 hpf, DP: developmental progression, SM: spontaneous movement, and NC: notochord distortion). At 120 hpf, locomotor activity was measured using Viewpoint Zebralab and assessed for 13 endpoints. Zebrafish acquisition and analysis program (ZAAP), a custom program designed to inventory, acquire, and manage zebrafish data, was used to collect developmental endpoints as either present or absent (i.e., binary responses were recorded). If mortality occurred for an embryo (at either 24 or 120 hpf), the non-mortality endpoints were not measured.
With `OCCC(F)(F)C(F)(F)C(F)(F)C(F)(F)F`, the compound was called inactive.
Same read-out and setting: the value for `OC(O)(C(F)C(O)(O)C(F)(F)F)C(F)(F)F` was “inactive”; that for `FC(F)=C(F)C(F)(F)C(F)(F)C(F)(F)C(F)(F)C(F)(F)C(F)(F)F` was “inactive”; that for `FC(F)(F)C(F)(F)C(F)(F)C(F)(F)C(F)(F)C(F)(F)I` was “inactive”.
For `FC(F)(F)COC(OCC(F)(F)F)OCC(F)(F)F`, the compound was called inactive.
Consider `C[Si](C)(C)C(F)(F)C(F)(F)C(F)(F)F`, for which the compound was called inactive.
On to `FC(F)C(F)(F)COCC1CO1` (stereo not given), for which the compound was classed as inactive.
With `O=S(=O)(O)CCC(F)(F)C(F)(F)C(F)(F)C(F)(F)C(F)(F)C(F)(F)F`, the call was inactive.
Consider `NCC(F)(F)C(F)(F)C(F)(F)C(F)(F)F`, for which the compound was classed as inactive.
In the case of `O=C(Cl)C(F)(F)C(F)(F)C(F)(F)C(=O)Cl`, the AC50 is 57.6 µM (active).

The values above are taken from PubChem BioAssay (EPA / NIEHS).
